15 compounds from ChEMBL document CHEMBL4513137, “CO-ADD screening of University of Manchester (UK) compounds” can be followed below.

Each structure is given as a SMILES string. Potency and affinity values are given separately.

Assay [1] deals with Klebsiella pneumoniae. To be noted: Concentration 32 ug.mL-1; ASSAY_TEST Inhibition of Bacterial Growth; detection method Absorption (OD600); MEDIA CAMHB; plate type 384well; NBS; CORNING #3640; time 18 hr.
Assay [2] has as its system Candida albicans. To be noted: 32 ug/mL.
The subject of assay [3] is Cryptococcus neoformans. The following applies: Concentration 32 ug.mL-1; ASSAY_TEST Inhibition of Fungal Growth; detection method Resazurin; Absorption (OD600-OD570); plate type 384well; NBS; CORNING #3640.

As to `O=[N+]([O-])c1ccc(-c2c(Nc3ccccc3)cccc2-c2ccccc2)cc1`, the Inhibition in assay [1] worked out at 6.43%; in assay [2] it was 7.71%; in assay [3] it was 2.38%.

Turning to `COc1cc([N+](=O)[O-])ccc1-c1ccccc1Nc1ccccc1`, the figures for the Inhibition in assay [1], in assay [2] and in assay [3] were 18.46%, 5.71% and -0.44%, respectively.

In the case of `COc1cccc(Nc2ccccc2)c1-c1ccc([N+](=O)[O-])cc1`, the values for the Inhibition in assay [1], in assay [2] and in assay [3] were -2.96%, 7.07% and 1.49%, respectively.

For `Clc1cc(Br)cc(Cl)c1-c1ccccc1Nc1ccccc1`, the Inhibition in assay [1] was 1.2%; in assay [2], 5.55%; in assay [3], 2.48%.

Consider `O=[N+]([O-])c1ccc(-c2ccccc2Nc2ccccc2)cc1C(F)(F)F`, for which the results for the Inhibition in assay [1], in assay [2] and in assay [3] were 20.57%, 12.5% and 2.9%, respectively.

Consider `O=[N+]([O-])c1ccc(-c2ccccc2Nc2ccccc2Br)cc1`, for which the Inhibition in assay [1] stood at 7.18%; in assay [2], 4.47%; in assay [3], 1.33%.

`Cc1cc([N+](=O)[O-])ccc1-c1ccccc1N(C)c1ccccc1`: the Inhibition in assay [1] was -15.08%; in assay [2] it was 5.96%; in assay [3] it was -0.44%.

For `O=[N+]([O-])c1ccc(-c2ccccc2Nc2ccccc2)cc1`, the results for the Inhibition in assay [1], in assay [2] and in assay [3] were -3.59%, 9.3% and 1.06%, respectively.

For the compound `O=[N+]([O-])c1ccc(-c2c(Nc3ccccc3)ccc3ccccc23)cc1`, the figures for the Inhibition in assay [1], in assay [2] and in assay [3] were -5.26%, 1.64% and 0.54%, respectively.

`O=[N+]([O-])c1cc(Cl)c(-c2ccccc2Nc2ccccc2)c(Cl)c1`: the Inhibition in assay [1] was -1.39%; in assay [2], 6.95%; in assay [3], -0.86%.

On to `COc1cccc(N(C)c2cccc(OC)c2-c2ccc([N+](=O)[O-])cc2C)c1`, for which the Inhibition in assay [1] was 4.9%; in assay [2] it was 3.58%; in assay [3], -0.6%.

`Cc1ccccc1Nc1ccccc1-c1ccc([N+](=O)[O-])cc1`: the Inhibition in assay [1] was -1.35%; in assay [2] it was -0.09%; in assay [3], -1.9%.

`CC(=O)c1ccc(-c2ccccc2Nc2ccccc2)cc1`: the figures for the Inhibition in assay [1], in assay [2] and in assay [3] were 4.21%, 1.55% and 0.86%, respectively.

With `CC[C@@H](Nc1ccccc1-c1c(Cl)cc(Br)cc1Cl)c1ccccc1`, the results for the Inhibition in assay [1], in assay [2] and in assay [3] were 20.15%, 9.45% and 0.76%, respectively.

Consider `Cc1cccc(C)c1Nc1ccccc1-c1ccccc1[N+](=O)[O-]`, for which the Inhibition in assay [1] worked out at 2.08%; in assay [2], 6.73%; in assay [3], 4.1%.
